Columns and labels:
[1] = molecular target: MAP/microtubule affinity-regulating kinase 3 (Homo sapiens) (UniProt P27448); conditions: at 1 µM;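 note: reported values are averaged percent inhibition of MARK3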
[2] = molecular target: T1, MAP/microtubule affinity-regulating kinase 4 (Homo sapiens) (UniProt Q96L34); conditions: at 0.1 µM
T1 sequence (whole entry): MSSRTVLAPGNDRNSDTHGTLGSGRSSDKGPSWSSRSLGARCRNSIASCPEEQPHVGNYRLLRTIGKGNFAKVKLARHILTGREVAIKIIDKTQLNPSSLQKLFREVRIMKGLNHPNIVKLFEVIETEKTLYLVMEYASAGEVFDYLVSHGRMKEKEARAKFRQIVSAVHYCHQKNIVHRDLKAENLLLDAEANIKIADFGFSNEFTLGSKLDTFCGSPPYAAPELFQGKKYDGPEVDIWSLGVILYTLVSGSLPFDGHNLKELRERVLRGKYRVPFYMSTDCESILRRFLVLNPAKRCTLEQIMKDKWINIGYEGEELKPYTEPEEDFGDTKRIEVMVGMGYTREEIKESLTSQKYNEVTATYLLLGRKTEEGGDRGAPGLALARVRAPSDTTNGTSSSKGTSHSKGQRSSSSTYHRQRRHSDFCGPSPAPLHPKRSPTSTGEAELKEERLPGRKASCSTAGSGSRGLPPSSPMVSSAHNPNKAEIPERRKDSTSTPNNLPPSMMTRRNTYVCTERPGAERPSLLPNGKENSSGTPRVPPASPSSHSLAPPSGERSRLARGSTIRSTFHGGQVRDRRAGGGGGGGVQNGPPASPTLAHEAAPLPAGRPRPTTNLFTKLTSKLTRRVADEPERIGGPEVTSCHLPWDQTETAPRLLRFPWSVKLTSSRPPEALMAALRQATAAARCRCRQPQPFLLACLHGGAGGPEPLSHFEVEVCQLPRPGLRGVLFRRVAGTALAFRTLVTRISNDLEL

[3] = molecular target: T1, MAP/microtubule affinity-regulating kinase 4 (Homo sapiens); conditions: at 1 µM
[4] = molecular target: Maternal embryonic leucine zipper kinase (Homo sapiens) (UniProt Q14680); conditions: at 0.1 µM
Maternal embryonic leucine zipper kinase (Homo sapiens), sequence (Q14680 whole entry, looked up): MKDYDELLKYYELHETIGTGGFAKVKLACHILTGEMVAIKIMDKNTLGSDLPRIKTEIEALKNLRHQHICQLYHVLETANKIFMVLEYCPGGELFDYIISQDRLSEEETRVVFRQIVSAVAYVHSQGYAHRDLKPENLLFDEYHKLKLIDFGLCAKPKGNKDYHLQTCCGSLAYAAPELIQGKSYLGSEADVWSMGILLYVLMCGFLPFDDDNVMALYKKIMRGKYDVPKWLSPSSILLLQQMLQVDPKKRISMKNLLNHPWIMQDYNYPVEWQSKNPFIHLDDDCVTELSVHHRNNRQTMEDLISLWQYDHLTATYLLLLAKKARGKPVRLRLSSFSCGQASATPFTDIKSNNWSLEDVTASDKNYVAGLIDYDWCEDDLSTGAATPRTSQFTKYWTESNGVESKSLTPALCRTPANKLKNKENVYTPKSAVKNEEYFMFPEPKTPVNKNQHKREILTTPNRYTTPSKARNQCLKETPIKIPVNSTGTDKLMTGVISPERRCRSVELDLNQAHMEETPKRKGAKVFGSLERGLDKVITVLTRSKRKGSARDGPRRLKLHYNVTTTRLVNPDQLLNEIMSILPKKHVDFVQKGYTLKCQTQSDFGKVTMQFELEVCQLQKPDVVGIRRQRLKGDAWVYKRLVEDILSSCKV

[5] = molecular target: Maternal embryonic leucine zipper kinase (Homo sapiens) (UniProt Q14680); conditions: at 1 µM
[6] = molecular target: MAP kinase-interacting serine/threonine-protein kinase 1 (Homo sapiens) (UniProt Q9BUB5); conditions: at 0.1 µM
MAP kinase-interacting serine/threonine-protein kinase 1 (Homo sapiens), sequence (Q9BUB5 whole entry, looked up): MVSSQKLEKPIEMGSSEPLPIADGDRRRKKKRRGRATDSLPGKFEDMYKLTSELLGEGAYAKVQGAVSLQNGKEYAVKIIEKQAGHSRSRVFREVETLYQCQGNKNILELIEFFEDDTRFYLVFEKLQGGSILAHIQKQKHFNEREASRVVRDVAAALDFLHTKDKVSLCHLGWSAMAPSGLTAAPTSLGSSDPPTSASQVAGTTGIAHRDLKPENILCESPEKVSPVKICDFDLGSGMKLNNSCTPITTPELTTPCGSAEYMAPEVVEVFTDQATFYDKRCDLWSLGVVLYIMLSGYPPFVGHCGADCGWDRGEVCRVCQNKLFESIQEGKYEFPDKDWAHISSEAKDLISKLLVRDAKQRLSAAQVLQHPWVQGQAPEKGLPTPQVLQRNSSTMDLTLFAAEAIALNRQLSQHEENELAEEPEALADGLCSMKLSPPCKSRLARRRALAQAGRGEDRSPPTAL

[7] = molecular target: MAP kinase-interacting serine/threonine-protein kinase 1 (Homo sapiens) (UniProt Q9BUB5); conditions: at 1 µM
[8] = molecular target: MAP kinase-interacting serine/threonine-protein kinase 2 (Homo sapiens) (UniProt Q9HBH9); conditions: at 0.1 µM
MAP kinase-interacting serine/threonine-protein kinase 2 (Homo sapiens), sequence (Q9HBH9 whole entry, looked up): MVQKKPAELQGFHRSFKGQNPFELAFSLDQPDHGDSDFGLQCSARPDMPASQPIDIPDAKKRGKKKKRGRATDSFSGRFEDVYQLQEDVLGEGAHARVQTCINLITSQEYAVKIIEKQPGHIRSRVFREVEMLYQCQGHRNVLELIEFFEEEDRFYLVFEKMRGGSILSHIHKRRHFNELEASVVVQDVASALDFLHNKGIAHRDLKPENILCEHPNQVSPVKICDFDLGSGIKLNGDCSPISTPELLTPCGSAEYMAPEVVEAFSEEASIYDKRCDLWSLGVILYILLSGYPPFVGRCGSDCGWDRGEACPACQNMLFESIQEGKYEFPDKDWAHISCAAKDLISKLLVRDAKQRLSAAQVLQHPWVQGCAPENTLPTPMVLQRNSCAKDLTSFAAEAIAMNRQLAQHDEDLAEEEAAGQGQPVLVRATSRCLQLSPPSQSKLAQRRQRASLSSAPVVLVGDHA

[9] = molecular target: MAP kinase-interacting serine/threonine-protein kinase 2 (Homo sapiens) (UniProt Q9HBH9); conditions: at 1 µM
[10] = molecular target: Serine/threonine-protein kinase MARK2 (Homo sapiens) (UniProt Q7KZI7); conditions: at 0.1 µM
Serine/threonine-protein kinase MARK2 (Homo sapiens), sequence (Q7KZI7 whole entry, the tested form may be a part): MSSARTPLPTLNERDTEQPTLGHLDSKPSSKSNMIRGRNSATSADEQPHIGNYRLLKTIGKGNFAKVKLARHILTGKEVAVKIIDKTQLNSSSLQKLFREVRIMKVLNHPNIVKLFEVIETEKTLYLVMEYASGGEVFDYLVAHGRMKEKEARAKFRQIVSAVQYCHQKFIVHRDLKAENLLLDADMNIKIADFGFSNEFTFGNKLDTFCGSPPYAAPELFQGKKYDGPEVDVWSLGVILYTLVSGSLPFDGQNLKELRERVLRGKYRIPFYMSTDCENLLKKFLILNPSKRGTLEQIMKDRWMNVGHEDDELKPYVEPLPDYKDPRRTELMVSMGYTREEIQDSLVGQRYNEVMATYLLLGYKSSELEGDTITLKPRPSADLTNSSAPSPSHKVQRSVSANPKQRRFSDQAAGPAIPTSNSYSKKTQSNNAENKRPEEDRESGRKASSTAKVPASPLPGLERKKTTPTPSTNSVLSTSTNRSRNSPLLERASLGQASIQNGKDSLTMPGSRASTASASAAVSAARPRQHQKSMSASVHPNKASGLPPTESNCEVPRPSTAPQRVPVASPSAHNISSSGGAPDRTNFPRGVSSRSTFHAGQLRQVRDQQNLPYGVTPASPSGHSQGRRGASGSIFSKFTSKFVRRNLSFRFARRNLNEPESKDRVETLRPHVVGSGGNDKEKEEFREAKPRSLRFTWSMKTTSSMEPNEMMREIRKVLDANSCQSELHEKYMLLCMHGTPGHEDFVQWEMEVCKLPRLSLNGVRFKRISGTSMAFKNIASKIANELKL

[11] = molecular target: Serine/threonine-protein kinase MARK2 (Homo sapiens) (UniProt Q7KZI7); conditions: at 1 µM
[12] = molecular target: PAS domain-containing serine/threonine-protein kinase (Homo sapiens) (UniProt Q96RG2); conditions: at 0.1 µM
[13] = molecular target: PAS domain-containing serine/threonine-protein kinase (Homo sapiens) (UniProt Q96RG2); conditions: at 1 µM
[14] = molecular target: Phosphorylase b kinase gamma catalytic chain, skeletal muscle/heart isoform (Homo sapiens) (UniProt Q16816); conditions: at 0.1 µM
Phosphorylase b kinase gamma catalytic chain, skeletal muscle/heart isoform (Homo sapiens), sequence (Q16816 whole entry, looked up, canonical isoform): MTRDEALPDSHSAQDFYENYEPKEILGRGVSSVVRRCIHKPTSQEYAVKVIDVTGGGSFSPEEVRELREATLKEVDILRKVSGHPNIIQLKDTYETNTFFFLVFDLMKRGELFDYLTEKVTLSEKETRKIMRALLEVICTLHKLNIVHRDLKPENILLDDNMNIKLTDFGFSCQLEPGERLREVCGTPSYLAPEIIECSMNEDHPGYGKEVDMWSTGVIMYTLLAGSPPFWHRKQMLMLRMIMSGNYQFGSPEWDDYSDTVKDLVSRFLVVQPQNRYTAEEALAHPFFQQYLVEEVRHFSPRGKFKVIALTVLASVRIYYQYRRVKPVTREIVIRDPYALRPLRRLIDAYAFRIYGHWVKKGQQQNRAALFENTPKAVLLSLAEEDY

[15] = molecular target: Phosphorylase b kinase gamma catalytic chain, skeletal muscle/heart isoform (Homo sapiens) (UniProt Q16816); conditions: at 1 µM
[16] = molecular target: T2, Phosphorylase b kinase gamma catalytic chain, liver/testis isoform (Homo sapiens) (UniProt P15735); conditions: at 0.1 µM
T2 sequence (whole entry): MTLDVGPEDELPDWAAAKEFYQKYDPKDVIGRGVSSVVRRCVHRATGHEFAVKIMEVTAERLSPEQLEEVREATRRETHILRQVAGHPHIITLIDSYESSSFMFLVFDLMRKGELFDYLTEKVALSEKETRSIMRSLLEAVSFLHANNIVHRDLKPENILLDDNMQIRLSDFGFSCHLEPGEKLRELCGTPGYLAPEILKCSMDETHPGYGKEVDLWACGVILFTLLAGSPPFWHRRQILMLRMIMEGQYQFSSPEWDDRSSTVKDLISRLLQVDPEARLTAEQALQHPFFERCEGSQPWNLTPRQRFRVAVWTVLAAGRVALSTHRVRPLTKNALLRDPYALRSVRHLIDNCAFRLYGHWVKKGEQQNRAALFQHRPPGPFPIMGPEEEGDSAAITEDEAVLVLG

[17] = molecular target: T2, Phosphorylase b kinase gamma catalytic chain, liver/testis isoform (Homo sapiens); conditions: at 1 µM
[18] = molecular target: Serine/threonine-protein kinase pim-1 (Homo sapiens) (UniProt P11309); conditions: at 0.1 µM
Serine/threonine-protein kinase pim-1 (Homo sapiens), sequence (P11309 whole entry, looked up): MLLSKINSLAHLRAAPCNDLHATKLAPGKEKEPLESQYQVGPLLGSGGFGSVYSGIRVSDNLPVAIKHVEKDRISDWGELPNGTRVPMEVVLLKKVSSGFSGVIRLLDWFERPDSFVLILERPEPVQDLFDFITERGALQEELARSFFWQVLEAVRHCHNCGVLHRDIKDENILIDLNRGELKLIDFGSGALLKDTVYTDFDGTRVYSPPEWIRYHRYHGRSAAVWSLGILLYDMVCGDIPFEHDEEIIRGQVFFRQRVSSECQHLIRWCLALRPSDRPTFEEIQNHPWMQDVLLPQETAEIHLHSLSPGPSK

[19] = molecular target: Serine/threonine-protein kinase pim-1 (Homo sapiens) (UniProt P11309); conditions: at 1 µM
[20] = molecular target: Serine/threonine-protein kinase pim-2 (Homo sapiens) (UniProt Q9P1W9); conditions: at 0.1 µM;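 note: reported value is the mean percent inhibition of PIM2, measured in the GSK PKIS kinase inhibitor set screen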
Serine/threonine-protein kinase pim-2 (Homo sapiens), sequence (Q9P1W9 whole entry, looked up): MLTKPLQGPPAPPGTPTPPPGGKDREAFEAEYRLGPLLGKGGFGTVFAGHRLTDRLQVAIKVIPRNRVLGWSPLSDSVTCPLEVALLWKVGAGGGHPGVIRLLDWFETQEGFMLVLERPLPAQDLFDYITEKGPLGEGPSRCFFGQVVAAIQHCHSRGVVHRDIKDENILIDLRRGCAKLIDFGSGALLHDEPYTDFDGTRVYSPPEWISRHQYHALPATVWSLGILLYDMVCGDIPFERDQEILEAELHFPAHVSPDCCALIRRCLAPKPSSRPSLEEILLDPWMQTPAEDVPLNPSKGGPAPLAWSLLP

MAP/microtubule affinity-regulating kinase 3 (Homo sapiens), sequence (P27448 whole entry, looked up): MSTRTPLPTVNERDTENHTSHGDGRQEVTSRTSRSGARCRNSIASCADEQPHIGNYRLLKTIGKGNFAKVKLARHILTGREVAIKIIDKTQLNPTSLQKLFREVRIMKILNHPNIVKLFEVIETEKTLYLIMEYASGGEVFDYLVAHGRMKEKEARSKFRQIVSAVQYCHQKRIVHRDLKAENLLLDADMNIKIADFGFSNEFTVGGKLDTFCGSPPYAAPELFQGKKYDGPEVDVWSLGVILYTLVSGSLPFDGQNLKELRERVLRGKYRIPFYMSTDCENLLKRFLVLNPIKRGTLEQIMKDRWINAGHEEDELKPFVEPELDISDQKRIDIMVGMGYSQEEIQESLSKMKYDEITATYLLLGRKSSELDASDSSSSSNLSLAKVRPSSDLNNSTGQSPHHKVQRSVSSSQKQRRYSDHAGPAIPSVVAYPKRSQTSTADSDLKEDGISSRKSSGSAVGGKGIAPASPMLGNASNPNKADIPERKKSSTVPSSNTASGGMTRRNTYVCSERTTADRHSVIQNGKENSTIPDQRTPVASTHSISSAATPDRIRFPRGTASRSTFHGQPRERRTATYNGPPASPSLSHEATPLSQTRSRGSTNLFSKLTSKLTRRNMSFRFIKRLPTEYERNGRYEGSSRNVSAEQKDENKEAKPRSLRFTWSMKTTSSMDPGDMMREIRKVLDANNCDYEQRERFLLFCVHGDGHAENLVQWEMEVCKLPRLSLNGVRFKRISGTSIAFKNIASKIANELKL

SMILES	inhibition [1]	inhibition [2]	inhibition [3]	inhibition [4]	inhibition [5]	inhibition [6]	inhibition [7]	inhibition [8]	inhibition [9]	inhibition [10]	inhibition [11]	inhibition [12]	inhibition [13]	inhibition [14]	inhibition [15]	inhibition [16]	inhibition [17]	inhibition [18]	inhibition [19]	inhibition [20]
[O-][S+]1CCN(Cc2ccc(-c3ccc4ncnc(Nc5ccc(OCc6ccccc6)c(F)c5)c4c3)o2)CC1	1.39%	0.67%	1.47%	2.88%	1.82%	2.24%	4.41%	1.32%	9.37%	-1.34%	0.88%	-0.22%	-1.35%	1.18%	-5.45%	2.22%	0.5%	0.8%	0.1%	-0.49%
CC1=C(C(=O)Nc2ccc3[nH]ncc3c2)C(c2ccc(F)cc2)NC(=O)N1 (stereo not given)	8.67%	0.77%	4.62%	2.13%	6.05%	2.34%	46.2%	3.85%	65.3%	-0.93%	3.63%	-0.71%	-0.21%	4.98%	4.43%	0.63%	2.08%	0.13%	-0.04%	-0.16%
COc1ccc(COc2ccc(Cc3cnc(N)nc3N)cc2OC)cc1	2.06%	2.83%	1.47%	0.82%	-1.43%	10.8%	0.82%	3.14%	0.25%	1.26%	3.13%	1.77%	0.54%	-0.96%	1.56%	1.58%	-1.66%	1.34%	0.49%	2.71%
NC(=O)c1ccc(-c2nc(-c3ccccn3)c(-c3ccc4c(c3)OCO4)[nH]2)cc1	11%	1.03%	0.93%	2.76%	2.1%	1.26%	5.1%	1.27%	3.13%	-0.01%	-0.45%	0.34%	1.31%	2.92%	4.79%	3.32%	3.73%	-0.68%	0.92%	0.03%
CCn1c(-c2nonc2N)nc2c(N3CCCC3)nccc21	-0.19%	2.01%	3.21%	0.66%	6.1%	-0.54%	5.25%	-1.08%	1.33%	2.95%	3.46%	-0.88%	-1.38%	3.74%	-1.02%	-3.65%	-3.95%	0.8%	1.03%	-0.33%
Fc1cccc(COc2ccc(Nc3ncnc4cc(-c5ccc[nH]5)sc34)cc2Cl)c1	-1.25%	1.49%	1.57%	4.24%	5.38%	1%	7.21%	0.75%	3.83%	-1.15%	2.66%	-0.58%	-0.43%	3.19%	3.62%	2.24%	2.18%	-0.5%	1.01%	-3.43%
COc1cc(C=NNc2ncnc3c2cnn3-c2ccccc2)ccc1O	18.2%	1.61%	11.3%	6.74%	43.8%	12.1%	49.9%	13.7%	52%	-0.32%	6.47%	0.58%	-3.11%	2.48%	11.3%	3.34%	2%	1.39%	1.57%	-0.02%
CCn1c(-c2nonc2N)nc2ccncc21	1.4%	1.33%	2.78%	-0.81%	2.39%	1.17%	3.2%	0.41%	3.51%	-1.74%	1.6%	0.79%	0.01%	1.54%	2.74%	2.66%	-0.15%	-0.28%	-0.66%	0.35%
CNC(=O)c1cncc(/C=C/c2c(Cl)cccc2Cl)c1	3.1%	1.49%	3.08%	6.04%	14.7%	1.63%	6.73%	3.42%	16.3%	1%	2.64%	-1.52%	-0.36%	0.96%	8.72%	4.13%	4.55%	-0.49%	1.79%	-3.71%
CS(=O)(=O)CCNCc1nc(-c2ccc3ncnc(Nc4ccc(F)c(Cl)c4)c3c2)cs1	-1.39%	-0.14%	0.31%	-1.18%	3.48%	10.6%	50.4%	13.4%	55.7%	-0.48%	0.61%	1%	0.68%	1.09%	4.69%	3.04%	3.64%	1.43%	9.19%	-0.24%
COc1cc(C)c(NC(=O)CN(C)C)cc1Nc1nc(Nc2cccc(F)c2C(N)=O)c2cc[nH]c2n1	0.73%	-0.67%	0.75%	2.85%	18.1%	1.46%	0.39%	0.92%	1.25%	-2%	-0.1%	-0.35%	-3.17%	8.46%	43.5%	4.74%	8.82%	8.2%	43.2%	0.16%
Cc1ccc(NC(=O)c2ccnc(N3CCCC3)c2)cc1-c1ccc(C(=O)NCC2CC2)cc1	0.65%	4.16%	5.97%	4.85%	7.99%	1.78%	6.57%	-0.01%	1.11%	0.13%	6.34%	-0.05%	-1.71%	6.43%	11%	5.9%	5.73%	0.89%	1.92%	-2.62%
COc1ccccc1Nc1ncc(-c2ccccc2)o1	4.87%	2.98%	4.33%	4.62%	8.09%	4.22%	5.88%	1.93%	7.25%	0.41%	3.48%	-0.06%	1.05%	8.92%	13.1%	5.65%	5.8%	0.63%	1.55%	0.78%

Source: ChEMBL document CHEMBL1961873, “Compounds: GSK PKIS; Assays: Nanosyn kinase panel” (2012)
